Assay results from PubChem BioAssay (Tox21).
Inconclusive results are not listed. Active and inactive are the calls of the source. Unless noted, the call rests on the fitted dose curve; in most records, active means well fitted curve in the direction sought with a large enough effect in the repeat runs; inconclusive means weak or mixed curves; inactive means no such curve, though single readings can be large; an effect the other way counts as inactive or inconclusive.

Key:
[1] = qHTS assay to identify small molecule agonists of the TGF-beta/Smad signaling pathway (AID 1346859; active means well fitted activation curve with a large enough effect in the signal ratio in the repeat runs, not every such curve was filed as active; the % refers to the signal ratio; further: series mostly up to about 77 µM)
Method in brief: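 Stable Smad binding element-beta-lactamase HEK 293T cells; 5 hr compound exposure at 37 C under 5% CO2; 2 hr room-temperature substrate step; fluorescence excited at 405 nm, collected at 460 nm and 530 nm.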

[2] = Human pregnane X receptor (PXR) small molecule agonists, qHTS cell viability counter screen (AID 1346977); further: nearly all actives have a fitted effect of over 50% in size
Method in brief: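 Readout is CellTiter-Fluor fluorescence from PXR-Luc HepG2 cells. Plated cells rested 5hr, then were treated with compounds for 24hr at 37C and 5% CO2, with reagent present during the last hour.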

[3] = Caspase-3/7 induction in HepG2 cells by small molecules, qHTS assay (AID 1346978); further: nearly all actives have a fitted effect of over 15% in size
Method in brief: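 Caspase-3/7 induction was measured by Caspase-Glo 3/7 luminescence (30 min, room temperature) after a 17 hr compound exposure of wild-type HepG2 cells seeded at 2,000 per well and pre-incubated 5 hr.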

[4] = Caspase-3/7 induction in CHO-K1 cells by small molecules, qHTS cell viability counter screen (AID 1346979); further: nearly all actives have a fitted effect of over 35% in size
Method in brief: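 To flag cytotoxic compounds, treated CHO-K1 wild-type cells were given CellTiter-Fluor at 16hr and read fluorescently after 1hr at 37C; the caspase-3/7 luminescence was measured in these same wells.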

[5] = Caspase-3/7 induction in CHO-K1 cells by small molecules, qHTS assay (AID 1346980); further: nearly all actives have a fitted effect of over 15% in size
Method in brief: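 Luminescent Caspase-Glo 3/7 read (30min, room temperature) quantified apoptosis induction. Cells were wild-type CHO-K1, treated with compound for 17hr at 37 C and 5% CO2.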

[6] = Caspase-3/7 induction in HepG2 cells by small molecules, qHTS cell viability counter screen (AID 1346981); further: series mostly up to about 92 µM; nearly all actives have a fitted effect of over 30% in size
Method in brief: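 Multiplexed with the caspase-3/7 assay: HepG2 cells, 16 hr compound treatment, CellTiter-Fluor viability detection by fluorescence.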

[7] = biological target: Nuclear receptor subfamily 1 group I member 2 (Homo sapiens) (UniProt O75469); test: Human pregnane X receptor (PXR) small molecule agonists, qHTS assay (AID 1346982); further: nearly all actives have a fitted effect of over 35% in size
Method in brief: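 We seeded PXR-Luc HepG2 cells in assay medium containing 5% charcoal-stripped FBS, added compounds 5 hr later, incubated 24 hr, and read luminescence with ONE-Glo reagent.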

[8] = biological target: Nuclear receptor subfamily 1 group I member 2 (Rattus norvegicus) (UniProt Q9R1A7); test: Rat pregnane X receptor (rPXR) activation by small molecules, qHTS assay (AID 1346983); details: rPXR luciferase reporter cells, One-Glo luminescence, 24 h; max activation: stronger effect = higher value; further: nearly all actives have a fitted effect of over 20% in size
Method in brief: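 Luminescent readout (One-Glo luciferase, 30 min room temperature) followed 24 hr compound treatment at 37 C of rPXR cells plated 2,000 per well and preincubated 5hr; qHTS format with compounds delivered in DMSO.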

[9] = biological target: Thyrotropin-releasing hormone receptor (Homo sapiens) (UniProt P34981); test: qHTS assay to identify small molecule antagonists of the thyrotropin-releasing hormone receptor (TRHR) signaling pathway (AID 1346877; active means well fitted inhibition curve with a large enough effect in the repeat runs, not every such curve was filed as active; further: series mostly up to about 51 µM)
Method in brief: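 Screening used HEK293 cells engineered with TRHR, with a brief 5 min room-temperature compound exposure preceding addition of TRH to 1 nM. The read-out was kinetic calcium-dye fluorescence, concentration-response from 15 doses in triplicate.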

[10] = biological target: Thyrotropin-releasing hormone receptor (Homo sapiens) (UniProt P34981); test: qHTS assay to identify small molecule agonists of the thyrotropin-releasing hormone receptor (TRHR) signaling pathway (AID 1346891; calls by dose curve;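 further: HEK293 cells expressing TRHR with calcium dye readout; series mostly up to about 58 µM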)
Method in brief: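 In 1536-format, 1500 TRHR-Hek293 cells per well grew 18 h, took up calcium dye for 2 h at 37 °C, received compound, and were read kinetically; 15-point titrations, triplicates.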
On the % scale 0 is the no-effect control and ±100 the full control effect.

Chain of Nuclear receptor subfamily 1 group I member 2 (Homo sapiens) (O75469 whole entry, looked up): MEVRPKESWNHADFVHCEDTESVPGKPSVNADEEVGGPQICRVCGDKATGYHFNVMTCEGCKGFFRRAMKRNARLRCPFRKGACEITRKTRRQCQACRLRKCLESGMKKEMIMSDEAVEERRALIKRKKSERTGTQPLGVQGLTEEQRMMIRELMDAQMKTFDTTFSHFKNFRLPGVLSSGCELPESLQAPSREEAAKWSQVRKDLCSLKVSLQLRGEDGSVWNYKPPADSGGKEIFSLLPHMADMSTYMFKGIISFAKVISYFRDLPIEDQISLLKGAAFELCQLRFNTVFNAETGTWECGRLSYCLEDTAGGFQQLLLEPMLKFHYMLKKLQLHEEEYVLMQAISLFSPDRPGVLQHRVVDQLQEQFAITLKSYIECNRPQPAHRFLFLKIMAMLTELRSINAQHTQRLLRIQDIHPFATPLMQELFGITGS
Chain of Nuclear receptor subfamily 1 group I member 2 (Rattus norvegicus) (Q9R1A7 whole entry, looked up): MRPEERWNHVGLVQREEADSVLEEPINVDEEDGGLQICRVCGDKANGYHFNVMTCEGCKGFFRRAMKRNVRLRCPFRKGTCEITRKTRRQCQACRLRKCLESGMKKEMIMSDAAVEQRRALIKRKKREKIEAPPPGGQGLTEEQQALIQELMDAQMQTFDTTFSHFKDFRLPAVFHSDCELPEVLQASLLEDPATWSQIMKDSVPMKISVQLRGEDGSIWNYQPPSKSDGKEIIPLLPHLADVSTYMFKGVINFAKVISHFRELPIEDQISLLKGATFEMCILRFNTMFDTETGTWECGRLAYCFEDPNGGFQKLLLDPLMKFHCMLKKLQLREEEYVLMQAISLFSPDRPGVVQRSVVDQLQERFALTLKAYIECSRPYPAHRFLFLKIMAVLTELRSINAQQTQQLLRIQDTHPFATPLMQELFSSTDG
Chain of Thyrotropin-releasing hormone receptor (Homo sapiens) (P34981 whole entry, looked up): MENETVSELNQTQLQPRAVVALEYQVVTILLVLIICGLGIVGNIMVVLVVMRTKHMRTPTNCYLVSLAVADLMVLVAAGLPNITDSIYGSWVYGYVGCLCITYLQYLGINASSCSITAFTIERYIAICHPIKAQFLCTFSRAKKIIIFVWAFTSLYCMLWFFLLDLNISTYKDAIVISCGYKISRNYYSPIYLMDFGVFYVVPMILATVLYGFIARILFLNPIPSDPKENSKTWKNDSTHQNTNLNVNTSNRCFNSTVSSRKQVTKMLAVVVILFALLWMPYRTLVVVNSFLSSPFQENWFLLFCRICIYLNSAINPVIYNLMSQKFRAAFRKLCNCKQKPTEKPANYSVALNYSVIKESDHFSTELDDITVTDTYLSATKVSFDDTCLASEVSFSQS

O=c1cc(O)c(Cl)c[nH]1
inactive: outcome [1] | Potency [2] | outcome [3] | Potency [4] | outcome [5] | Potency [6] | Potency [7] | max activation [8] -3.03%

CCCCCCCCCCCCCCCCI
inactive: activation [1] 1.65% [at 15.8 µM] | activity change, negative = cytotoxicity [2] 1.52% [at 19 µM] | caspase activation [3] 0.99% [at 19 µM] | caspase-3/7 activation [5] -0.405% [at 19 µM] | activity change, negative = cytotoxicity [6] 7.09% [at 19 µM] | activation [7] 0.718% [at 19 µM]

CCCCCCCCCCCCCCCCCCN(C)C
inactive: outcome [1] | Potency [2] | outcome [3] | outcome [5] | Potency [6] | Potency [7]

C[N+](C)(C)CC(O)CCl (stereo not drawn)
inactive: outcome [1] | Potency [2] | outcome [3] | outcome [5] | Potency [6] | Potency [7]

Cc1oc(=O)oc1CN1CCN(c2cc3c(cc2F)c(=O)c(C(=O)O)c2n3C(C)S2)CC1 (stereo not drawn)
inactive: outcome [9] | outcome [10] | Potency [2] | outcome [3] | Potency [4] | outcome [5] | Potency [6] | Potency [7] | max activation [8] -2.98%

CC(=O)N(CC(O)CO)c1c(I)c(C(=O)NCC(O)CO)c(I)c(C(=O)NCC(O)CO)c1I (stereo not drawn)
inactive: outcome [1] | Potency [2] | outcome [3] | Potency [4] | outcome [5] | Potency [6] | Potency [7] | max activation [8] -0.214%

CCC1Nc2cc(Cl)c(S(N)(=O)=O)cc2S(=O)(=O)N1 (stereo not drawn)
inactive: outcome [1] | Potency [2] | outcome [3] | Potency [4] | outcome [5] | Potency [6] | Potency [7] | max activation [8] -2.65%

Cc1ccccc1C
inactive: outcome [1] | Potency [2] | outcome [3] | outcome [5] | Potency [6] | Potency [7]

COc1cc2c(Nc3ccc(Br)cc3F)ncnc2cc1OCC1CCN(C)CC1
inactive: outcome [1] | Potency [2] | outcome [3] | Potency [4] | outcome [5] | Potency [6] | Potency [7] | max activation [8] -20.7%

COc1cc2c3cc1Oc1cc(ccc1O)C[C@@H]1c4c(cc(OC)c(O)c4Oc4ccc(cc4)C[C@@H]3N(C)CC2)CC[N+]1(C)C
inactive: outcome [1] | Potency [2] | outcome [3] | Potency [4] | outcome [5] | Potency [6] | Potency [7] | max activation [8] -3.43%

O=C(Nc1cccc(C2=NCCN2)c1)Nc1cccc(C2=NCCN2)c1
inactive: activation [1] 0.662% [at 15.8 µM] | activity change, negative = cytotoxicity [2] 1.2% [at 19 µM] | caspase activation [3] -0.792% [at 19 µM] | activity change, negative = cytotoxicity [4] 4% [at 19 µM] | caspase-3/7 activation [5] 0.277% [at 19 µM] | activity change, negative = cytotoxicity [6] 2.76% [at 19 µM] | activation [7] -0.413% [at 19 µM] | max activation [8] -0.171%

O=C(O)c1ccc(OCCN2CCCCC2)cc1
inactive: outcome [1] | Potency [2] | outcome [3] | outcome [5] | Potency [6] | Potency [7]

CO[Si](CCCS)(OC)OC
inactive: outcome [1] | Potency [2] | outcome [3] | outcome [5] | Potency [6] | Potency [7]

CC(=O)OC(C(=O)c1ccccc1)c1ccccc1 (stereo not drawn)
inactive: outcome [1] | Potency [2] | outcome [3] | outcome [5] | Potency [6]

C=CCOc1c(Br)cc(C(C)(C)c2cc(Br)c(OCC=C)c(Br)c2)cc1Br
inactive: outcome [1] | Potency [2] | Potency [4] | outcome [5] | Potency [6]

Cc1cccc(Nc2ccncc2S(=O)(=O)NC(=O)NC(C)C)c1
inactive: outcome [1] | Potency [2] | outcome [3] | outcome [5] | Potency [6] | max activation [8] -0.7%

O=c1[nH]c(=O)c2ccccc2o1
inactive: outcome [1] | Potency [2] | outcome [3] | outcome [5] | Potency [6] | Potency [7] | max activation [8] -5.11%

CCCCCCCCCCC
inactive: outcome [1] | Potency [2] | Potency [4] | outcome [5] | Potency [6] | Potency [7]

CCOC(=O)C(C)(C)C
inactive: outcome [1] | Potency [2] | Potency [4] | outcome [5] | Potency [6] | Potency [7]

CC(=O)OCCCc1ccccc1
inactive: outcome [1] | Potency [2] | Potency [4] | outcome [5] | Potency [6] | Potency [7]

CCC(C)(CCC(C)C)C(=O)[O-].CCC(C)(CCC(C)C)C(=O)[O-].[Zn+2] (stereo not drawn)
inactive: outcome [1] | Potency [2] | Potency [4] | outcome [5] | Potency [6]

Nc1ccc(S(=O)(=O)Nc2ccccn2)cc1
inactive: outcome [1] | Potency [2] | Potency [4] | outcome [5] | Potency [6] | Potency [7] | max activation [8] -1.43%

CN[C@@H]1[C@H](O)[C@H](NC)[C@H]2O[C@@]3(O)C(=O)C[C@@H](C)O[C@H]3O[C@@H]2[C@H]1O
inactive: outcome [1] | Potency [2] | outcome [3] | Potency [4] | outcome [5] | Potency [6] | Potency [7] | max activation [8] -0.189%

CC(C)COC(=O)CC(C(=O)OCC(C)C)S(=O)(=O)O (stereo not drawn)
inactive: outcome [1] | Potency [2] | outcome [3] | outcome [5] | Potency [6] | Potency [7]

CCCCC[Si](OCC)(OCC)OCC
inactive: outcome [1] | Potency [2] | outcome [3] | outcome [5] | Potency [6] | Potency [7]

CC(C)(c1ccc(Oc2ccc3c(c2)C(=O)OC3=O)cc1)c1ccc(Oc2ccc3c(c2)C(=O)OC3=O)cc1
inactive: outcome [1] | Potency [2] | outcome [5] | Potency [6]

OC[C@@H](O)[C@H](O)[C@@H](O)[C@@H](O)CO
inactive: outcome [1] | Potency [2] | Potency [4] | outcome [5] | Potency [6] | Potency [7]

COCC(=O)Nc1c(I)c(C(=O)NCC(O)CO)c(I)c(C(=O)N(C)CC(O)CO)c1I (stereo not drawn)
inactive: outcome [1] | Potency [2] | Potency [4] | outcome [5] | Potency [6] | Potency [7] | max activation [8] -3.61%
